Only some compounds are listed: those with a hit (about 4.7% of all), similar ones and a draw of the others.
SKKanGAS inh: inhibitors of SKKanGAS S. pyogenes growth in kanamycin (SK-promoter or general growth effect) | actives 1.3% (n = 300,000) | BacTiter-Glo, 6 h | inhibition, % at 7.5 µM | AID 1662;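 active = mean replicate score, as percent of positive control median, at least 50; inconclusive = mean below 50 but one replicate at or above 50; inactive = mean and every replicate below 50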;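 note: strain carries kanamycin resistance gene driven by streptokinase promoter and grows in 40 µg/ml kanamycin; loss of luminescence reflects streptokinase promoter inhibition or plain growth inhibition; 0% = median of DMSO wells and 100% = positive control at its reference dose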
tim23-1 inh: tim23-1 yeast growth inhibition | S. cerevisiae tim23-1 growth, BacTiter-Glo luminescence, 24 h | inhibition, % at 20 µM | actives 1.3% (n = 330,000) | AID 463212;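 active = growth inhibition of the mutant yeast at or above 50%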;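 note: temperature-sensitive mutant grown at 25 °C; plate controls were DMSO-treated mutant yeast for no effect and medium wells lacking yeast for full effect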
PfHsp90 set2: inhibits growth of yeast expressing Plasmodium falciparum Hsp90; S. cerevisiae expressing PfHsp90, BacTiter-Glo ATP, 48 h; yeast lacking PDR1 and PDR3 efflux regulators; actives 0.32% (n = 310,000); inhibition, % at 9.4 µM;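 active = every replicate shows inhibition above about 80%, whatever the replicate mean, limit read from the data; inconclusive = mean inhibition reaches the set limit but some replicate falls short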;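 note: 0% = DMSO neutral controls and 100% = 20 µM radicicol positive controls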
tim10-1 inh: inhibits growth of tim10-1 mutant yeast | S. cerevisiae tim10-1 ts strain growth, BacTiter-Glo, 24 h | inhibition, % at 20 µM | actives 2.2% (n = 330,000) | AID 463190;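 active = inhibition of at least 40%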;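 note: mutant grown at 25 °C; 0% = DMSO wells with yeast and 100% = wells holding no yeast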
ATG4B inhibitor: blocks human ATG4B protease cleavage of LC3 substrate; actives 0.51% (n = 340,000); Q9Y4P1; AID 504462; inhibition, % at 8.33 µM; ATG4B cleavage of LC3-PLA2, NBD-HPC fluorescence, 1 h; in the data active = inhibition above about 40%
Target sequence (Q9Y4P1 whole entry, looked up): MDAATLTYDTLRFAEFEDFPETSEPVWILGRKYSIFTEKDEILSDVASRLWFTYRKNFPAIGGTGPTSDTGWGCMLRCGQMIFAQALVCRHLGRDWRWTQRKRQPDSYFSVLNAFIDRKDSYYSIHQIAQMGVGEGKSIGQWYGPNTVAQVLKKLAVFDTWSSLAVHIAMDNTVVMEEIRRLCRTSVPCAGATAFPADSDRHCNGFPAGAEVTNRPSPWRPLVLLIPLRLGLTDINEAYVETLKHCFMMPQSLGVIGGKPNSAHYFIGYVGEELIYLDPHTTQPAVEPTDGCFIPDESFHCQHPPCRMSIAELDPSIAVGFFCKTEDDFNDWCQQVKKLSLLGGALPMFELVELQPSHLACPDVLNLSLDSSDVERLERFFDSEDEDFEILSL
TIM10 inh: growth inhibitors of TIM10 yeast strain; S. cerevisiae TIM10 strain growth, BacTiter-Glo luminescence, 24 h; inhibition, % at 10 µM; actives 1.4% (n = 330,000);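 active = inhibition of 40% or more at the single tested concentration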;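 note: wild-type TIM10 isogenic control strain grown at permissive 25 °C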
tim10-1 confirm: tim10-1 yeast growth inhibition, confirmed; actives 56% (n = 7,400); inhibition, % at 20 µM; shares compounds with tim10-1 inh; AID 463213; S. cerevisiae tim10-1 ts strain growth, BacTiter-Glo, 24 h;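 active = inhibition of yeast growth at or above a set limit in either of two repeat tests at 20 µM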;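 note: tim10-1 mutant grown at permissive 25 °C to find synthetic lethal compounds; 0% = DMSO yeast wells and 100% = medium wells without yeast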
* marks the source's active call; other numbers are inactive results; ? = inconclusive; · = no result given.

SMILES | SKKanGAS inh | tim23-1 inh | PfHsp90 set2 | tim10-1 inh | ATG4B inhibitor | TIM10 inh | tim10-1 confirm
CCOC(=O)c1cccnc1SCC(=O)NCc1ccccc1 | -13 | -5 | 4 | 17 | -4 | -12 | ·
CN1CCN(CCCN2c3ccccc3Sc3ccc(C(F)(F)F)cc32)CC1 | 7 | 17 | -15 | 42* | -1 | 27 | 26
CCN(c1cccc(C)c1)S(=O)(=O)c1ccc2[nH]c(=O)c(=O)[nH]c2c1 | -5 | 7 | · | 10 | -14 | -5 | ·
C[C@H](O)C(=O)C1=Nc2c(nc(N)[nH]c2=O)NC1 | · | 8 | 15 | 14 | -1 | 4 | ·
CCOc1cccc2sc(N(CCN(CC)CC)C(=O)c3ccc(S(=O)(=O)N4CCCCC4)cc3)nc12 | -1 | 2 | 15 | 48* | 0 | -11 | 22
S=C(NCC1CCCO1)N1CCN(c2cccc(Cl)c2)CC1 (stereo not given) | 1 | 9 | -10 | 0 | -3 | 3 | ·
Cc1ccc(NC(=S)NCc2ccc3c(c2)OCO3)cc1C | 1 | 34 | -11 | 24 | 8 | 25 | ·
CCCCN1C(=O)/C(=C(/C#N)C(=O)N2CCCC2)c2ccccc21 | 0 | 37 | -33 | 26 | -5 | 28 | ·
O=C(Oc1cccc2ccccc12)c1ccccc1 | · | · | -7 | · | 20 | · | ·
Cc1nc(SCC(=O)NCc2cccs2)nc(C)c1C | 12 | 0 | -6 | 10 | 1 | 6 | ·
Cn1c(C(=O)N2CCN(Cc3ccc4c(c3)OCO4)CC2)cc2sccc21 | 6 | 26 | 1 | 33 | -5 | 0 | ·
COc1cccc(CNC(=O)CCCn2nc(C)c3c(C)n(-c4ccc(C)cc4)nc3c2=O)c1OC | 2 | 32 | -3 | 45* | -7 | 16 | 14
CCN1C(=O)CC(N2CCC(Nc3ccc(OC)cc3)CC2)C1=O (stereo not given) | · | 9 | 10 | 0 | -15 | -5 | ·
CCOC(=O)N1CCN(C(=O)c2ccc(OC)cc2)CC1 | 2 | -5 | -11 | 8 | -5 | 15 | ·
CSc1nc(N)nc(-c2cccs2)c1C#N | 1 | 49 | -28 | 48* | -6 | 13 | 36*
Cc1ccc(-n2c(SCC(=O)OC(C)C)nnc2-c2ccncc2)cc1 | -1 | 18 | -6 | 21 | 3 | 14 | ·
CC(C)OCCCn1c(=O)c2ccccc2n2c(CCC(=O)N3CCN(c4ccccn4)CC3)nnc12 | 3 | 5 | -6 | 16 | -1 | 11 | ·
Cc1ccc(-n2ncc3c(NCc4cccnc4)ncnc32)cc1C | -10 | 11 | -3 | 43* | 0 | 24 | -10
O=[N+]([O-])/C(C(Cl)=C(Cl)Cl)=C(/Sc1ccccc1)N1CCCCC1 | 5 | 42 | -1 | 41* | -10 | 26 | 45*
CCCOc1ccccc1NC(=O)/C=C/C(N)=O | 2 | 32 | -11 | 62* | 7 | 37 | 56*
COc1ccc(C)cc1NC(=S)NNC(=O)c1ccccc1Cl | · | 23 | 12 | 44* | 5 | 29 | 48*
CCOCC(=O)Nc1cc(C(=O)Nc2ccc(F)cc2)ccc1Cl | -2 | -1 | · | -10 | · | 3 | ·
COc1cc(CCC(=O)NNC(=O)c2ccc(Cl)cc2)cc(OC)c1OC | -1 | 14 | 8 | 11 | -7 | -1 | ·
O=C1c2ccccc2C(=O)N1CC1c2ccccc2CCN1C(=O)C1CCCCC1 (stereo not given) | -1 | 38 | 16 | 22 | 8 | 6 | ·
Cc1cnc(NC(=O)c2cccs2)s1 | 3 | 42 | 14 | 33 | -1 | 12 | ·
SMILES | SKKanGAS inh | tim23-1 inh | PfHsp90 set2 | tim10-1 inh | ATG4B inhibitor | TIM10 inh | tim10-1 confirm
O=C(NC(=S)Nc1ccccc1N1CCCCC1)c1ccc(-c2cccc([N+](=O)[O-])c2)o1 | 9 | 17 | -17 | 41* | 1 | 16 | 6
Nc1ccc(SC(F)(F)F)cc1C(=O)c1ccccc1 | 40 | 26 | -3 | 50* | 7 | 24 | 17
O=C(CSCc1ccc(Cl)cc1)N/N=C/c1ccc(OCC(=O)Nc2ccccc2)cc1 | 13 | 5 | 7 | 1 | -17 | 6 | ·
C=C(C)C1CC=C(C)/C(=N/NC(=O)CNc2ccc(OCC)cc2)C1 (stereo not given) | 7 | 28 | -1 | 42* | -4 | 4 | 30
O=c1oc2cc(O[C@@H]3OC[C@@H](O)[C@H](O)[C@H]3O)ccc2c2ccccc12 | -1 | 6 | -8 | 13 | -1 | 0 | ·
Cc1cccc(NC(=S)/N=C(\N)Nc2nc(C)c3ccccc3n2)c1 | 2 | 35 | -4 | 44* | 38 | 33 | 27
O=[N+]([O-])c1ccc(Sc2cccc3cccnc23)c([N+](=O)[O-])c1 | · | 50 | -9 | 56* | -2 | 30 | 57*
O=C(CCCOc1ccc(Cl)cc1Cl)n1nnc2ccccc21 | -1 | 46 | -5 | 54* | -1 | 25 | 39*
O=C(NCc1ccccc1Cl)C1CCN(S(=O)(=O)c2cccs2)CC1 | -2 | 22 | -18 | 13 | 12 | -2 | ·
COc1ccc(C2CC(c3ccccc3)=NN2c2ccc(Cl)c(C(=O)O)c2)cc1 (stereo not given) | 25 | 21 | -31 | 10 | 17 | 8 | ·
COc1cc2c(cc1OC)CN(C(=O)c1ccc(-c3ccccc3)cc1)CC2 | 20 | 44 | -2 | 49* | -16 | 24 | 38*
CCc1cc2c3c(c(=O)oc2cc1O)CCCC3 | 1 | 39 | -15 | 41* | -18 | 39 | 12
CC(C)(C)C(=O)NC(=S)NNC(=O)c1ccc(-c2ccccc2)cc1 | 91* | 49 | 104* | 8 | -8 | -31 | ·
O=C(N/N=C/c1ccc(O)cc1)NC12CC3CC(CC(C3)C1)C2 | 2 | 41 | 8 | 50* | -9 | 32 | 35*
COc1ccc(Cl)cc1NC(=S)NCCSc1ccc(C)cc1 | 2 | 32 | -22 | 49* | 4 | 17 | 40*
CN(C)c1ccc(/C=N/NC(=O)C(=O)/C=C2\NC3(CCCC3)Cc3ccccc32)cc1 | 10 | 42 | -19 | 42* | 36 | 28 | 19
Cc1ccccc1-c1nc2ccccc2c(=O)n1/N=C/c1ccccc1[N+](=O)[O-] | 3 | 46 | · | 44* | 8 | 10 | 31
O=C(NCCN1C(=O)S/C(=C\c2ccc(OC(F)F)cc2)C1=O)C1=COCCO1 | -6 | 43 | · | 44* | 7 | 28 | 29

Source: PubChem BioAssay
